# Experimental data from PubChem BioAssay.
# Values joined by “and” are separate entries in the source; they are usually repeats but may differ in a detail not shown here. Equal entries are not always repeated. Active and inactive are the calls of the source.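 How the source made its calls, unless noted: active means compounds whose cell count with miR-34 switched on is under 0.7 times the count with it off; inactive means the rest.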
# Key:
# [1] = stimulators of nuclear beta-catenin in C2C12, primary screen, imaging, WNT3A-conditioned medium, mouse C2C12, NPC library (AID 1117326; in the data active means nuclear beta-catenin stimulation mostly above about 4.2%, no sharp cut-off; inactive means mostly below about 10%); conditions: stronger effect = higher value
# [2] = stimulators of insulin release from INS-1E, primary screen, cell-based, 5 mM glucose, NPC library (AID 1117329;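 active means compound raises insulin release from rat beta cells at 5 mM glucose, no numeric limit stated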); conditions: rat INS-1E insulin secretion, at 10 µM, stronger effect = higher value
# [3] = growth inhibition of GSK3B-pretreated HCT116 cells – cell-based, CellTiter-Glo, 0.2 to 20 µM (AID 1117336;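 active means compounds lowering colon cancer cell viability after pretreatment blocking the GSK3B kinase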); conditions: HCT116 viability after GSK3B inhibitor, at 20 µM, stronger effect = higher value
# [4] = inhibition of endothelial tube formation, primary screen, imaging, VEGF stimulated, CD31 staining, tube area, NPC library (AID 1117340;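 active means compound that reduces growth-factor-driven endothelial tube area in a mixed cell culture, no cutoff stated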); conditions: VEGF-stimulated ADSC/ECFC co-culture, at 10 µM, stronger effect = higher value
# [5] = glucagon-like peptide 1 release enhancers, primary assay, NCI-H716 cell line, NPC library (AID 1117341;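 active means compound raises GLP1 secretion from the human gut endocrine cells, with no numeric limit stated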); conditions: NCI-H716 cells, at 10 µM, stronger effect = higher value
# [6] = HCT116 colon cancer cell growth inhibition, primary screen, CellTiter-Glo luminescence, NPC library (AID 1117342;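 active means compounds that lower survival of HCT116 colon cancer cells in the luminescence readout, no numeric limit stated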); conditions: at 20 µM (top of the series)
# [7] = CellTiter-Glo luminescent readout of SW480 viability loss, NPC library primary (AID 1117343;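 active means compounds that lower viability of the colon cancer cells in the luminescence readout, with no numeric limit stated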); conditions: CellTiter-Glo luminescence; at 20 µM (top of the series)
# [8] = decreased DLD-1 cellular survival, CellTiter-Glo luminescent readout, NPC compound collection, primary HTS (AID 1117346;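 active means compounds that lower survival of DLD-1 colon cancer cells in the luminescence readout, no cutoff given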); conditions: DLD-1 viability, CellTiter-Glo luminescence; at 20 µM (top of the series)
# [9] = differential killing of epithelial or mesenchymal cells, primary screen, imaging, PC-3E GFP, TEM4-18 mCherry, co-culture (AID 1345086;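 active means compounds killing one labelled cell type while sparing the other, by normalised counts and ratio limits, not self-fluorescent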;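 on all read-outs here: cells exposed to compound for 72 h before imaging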;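 on red/green cell ratio (normalised): normalised mesenchymal count divided by normalised epithelial count so high means epithelial killing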); conditions: imaging cell counts, at 1 µM; for red/green cell ratio (normalised): actives lie on both sides
# [10] = sensitizers of A549 cells to miR-34 induction, primary screen, imaging, A549 dox-inducible miR-34, nuclei and caspase counts (AID 1347080); conditions: A549 miR-34 inducible, Hoechst nuclei count, 48 h
# [11] = target: NAD(+) hydrolase SARM1 (Homo sapiens) (UniProt Q6SZW1); assay: SARM1 TIR NADase inhibitors, cell lysate, NAD-Glo luminescence (AID 1508614;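 active means compound whose remaining NAD level is above about 45 nM, limit read from the data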); conditions: SAM-TIR HEK293T lysate NADase, at 1 µM, stronger effect = higher value
# [12] = viability rescue of complex I mutant cybrids, primary screen, cell-based, galactose medium, ATP luminescence (AID 1645843;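 active means z-score of at least 1.8 in each of two replicates, scored against plate mean and spread of sample wells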;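 further: positive z means more ATP and so rescue of galactose-driven cybrid death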); conditions: complex I mutant cybrid cells, 72 h, stronger effect = higher value
# [13] = liver-stage malaria parasite growth inhibition, primary screen, cell-based, HepG2, luciferase luminescence, HepG2 viability (AID 624349; in the data active means parasite load remaining mostly below about 12%, no sharp cut-off; inactive means mostly above about 10%;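 further: 100% = mean of DMSO negative control wells on the same plate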); conditions: P. berghei liver stage in HepG2, luciferase luminescence, concentration not given here; parasite load remaining: stronger effect = lower value; viability: measured here: HepG2 viability without parasites
# [14] = survival rescue of mitochondrial mutant cells in low glucose, primary screen, MELAS cybrids, Rieske KO mouse fibroblasts, CellTiter-Glo (AID 1508586;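 active means mean z-score across replicates of 1.96 or higher in either the MELAS or the Rieske mutant cell line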;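 further: z relative to plate mean and SD of compound and empty wells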)
# [15] = test system: Aerobactin synthetase IucA (Klebsiella pneumoniae, hypervirulent); assay: IucA enzyme inhibition, biochemical, LOPAC library, absorbance readout (AID 1346212; call rule not given here;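 further: 100% = no compound wells and 0% = no enzyme wells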); conditions: IucA enzyme assay, absorbance (OD) readout; stronger effect = lower value;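 tested at 8 µM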
# [16] = measured here: epithelial PC-3E GFP cell survival
# [17] = measured here: mesenchymal TEM4-18 mCherry cell survival
# [18] = measured here: relative caspase fold change +Dox/-Dox
# [19] = measured here: total cells with miR-34 induction, stronger effect = lower value
# [20] = measured here: total cells without miR-34 induction
# [21] = MELAS cybrid survival, CellTiter-Glo 48 h, stronger effect = higher value
# [22] = Rieske KO mouse fibroblast survival, CellTiter-Glo 72 h
# Chain of NAD(+) hydrolase SARM1 (Homo sapiens) (Q6SZW1 whole entry, looked up): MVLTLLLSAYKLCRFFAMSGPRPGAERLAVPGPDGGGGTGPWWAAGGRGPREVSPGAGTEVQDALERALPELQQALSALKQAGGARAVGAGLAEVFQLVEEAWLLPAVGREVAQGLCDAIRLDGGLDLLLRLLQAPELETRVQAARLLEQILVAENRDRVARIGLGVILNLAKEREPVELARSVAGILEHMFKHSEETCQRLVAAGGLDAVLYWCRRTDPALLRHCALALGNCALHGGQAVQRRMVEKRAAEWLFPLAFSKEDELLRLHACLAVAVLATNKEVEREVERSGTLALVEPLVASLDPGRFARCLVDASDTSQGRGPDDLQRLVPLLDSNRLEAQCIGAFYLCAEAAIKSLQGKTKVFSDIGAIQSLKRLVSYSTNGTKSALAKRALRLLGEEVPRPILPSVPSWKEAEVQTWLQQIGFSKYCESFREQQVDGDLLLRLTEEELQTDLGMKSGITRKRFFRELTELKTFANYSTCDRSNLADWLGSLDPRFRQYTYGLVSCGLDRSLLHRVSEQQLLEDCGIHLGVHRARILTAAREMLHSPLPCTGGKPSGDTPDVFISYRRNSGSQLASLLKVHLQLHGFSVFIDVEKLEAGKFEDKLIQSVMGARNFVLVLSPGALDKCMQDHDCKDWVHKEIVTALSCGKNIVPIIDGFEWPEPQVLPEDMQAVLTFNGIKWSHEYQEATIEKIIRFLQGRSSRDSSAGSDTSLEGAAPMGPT
smiles,measurement,setting,value
NP(N)(=O)NC(=O)c1ccc(F)cc1,nuclear beta-catenin stimulation,[1]; at 10 µM,0.1% (inactive)
same,nuclear beta-catenin stimulation,"[1]; stimulation, at 2 µM",0.9%
same,insulin secretion stimulation,[2],-0.7% (inactive)
same,viability decrease,[3],-1.25% (inactive)
same,tube area decrease,[4],-20.9% (inactive)
same,GLP1 secretion stimulation,[5],1.1% (inactive)
same,inhibition of viability,[6],-0.3% (inactive)
same,viability decrease (inhibition),[7],31.5% (inactive)
same,viability decrease (inhibition),[8],6.6% (inactive)
same,red/green cell ratio (normalised),[9],0.99 (inactive)
same,normalised cell number,[9]; [16],0.92
same,normalised cell number,[9]; [17],0.91
same,fold change,[10]; stronger effect = lower value,0.935 (inactive) and 0.913 (inactive)
same,fold change,[10]; [18],0.958 and 0.851
same,cell count,[10]; [19],8980 and 8200
same,cell count,[10]; [20],9600 and 8990
same,remaining NAD,[11],10 nM (inactive)
same,z-score,[12],-0.31 (inactive)
c1ccc2c(c1)Nc1ccccc1S2,parasite load remaining,[13],39.8% (inactive)
same,viability,[13],65.3%
same,nuclear beta-catenin stimulation,[1]; at 10 µM,-1.5% (inactive)
same,nuclear beta-catenin stimulation,"[1]; stimulation, at 2 µM",-0.5%
same,insulin secretion stimulation,[2],1% (inactive)
same,viability decrease,[3],77.7% (active)
same,tube area decrease,[4],-18.6% (inactive)
same,GLP1 secretion stimulation,[5],-2.4% (inactive)
same,inhibition of viability,[6],48.1% (inactive)
same,viability decrease (inhibition),[7],60% (active)
same,viability decrease (inhibition),[8],38% (active)
same,red/green cell ratio (normalised),[9],0.84 (inactive)
same,normalised cell number,[9]; [16],0.93
same,normalised cell number,[9]; [17],0.78
same,fold change,[10]; stronger effect = lower value,0.885 (inactive) and 0.762 (inactive)
same,fold change,[10]; [18],1.16 and 2.24
same,cell count,[10]; [19],8220 and 7990
same,cell count,[10]; [20],9300 and 10500
same,z-score,[14]; [21],-0.376 (inactive) and 0.48 (inactive)
same,z-score,[14]; [22],-0.33 and 0.378
same,remaining NAD,[11],10 nM (inactive)
same,z-score,[12],-0.355 (inactive)
CN1C(=O)CN=C(c2ccccc2)c2cc([N+](=O)[O-])ccc21,parasite load remaining,[13],83.1% (inactive)
same,viability,[13],68.8%
same,nuclear beta-catenin stimulation,[1]; at 10 µM,0.5% (inactive)
same,nuclear beta-catenin stimulation,"[1]; stimulation, at 2 µM",0.9%
same,insulin secretion stimulation,[2],-0.2% (inactive)
same,viability decrease,[3],-4.25% (inactive)
same,tube area decrease,[4],-18.8% (inactive)
same,GLP1 secretion stimulation,[5],3.3% (inactive)
same,inhibition of viability,[6],-16.9% (inactive)
same,viability decrease (inhibition),[7],18.1% (inactive)
same,viability decrease (inhibition),[8],1.05% (inactive)
same,fold change,[10]; stronger effect = lower value,0.947 (inactive)
same,fold change,[10]; [18],1.19
same,cell count,[10]; [19],9100
same,cell count,[10]; [20],9610
same,z-score,[12],0.65 (inactive)
CN[C@@H]1C[C@@H](c2ccc(Cl)c(Cl)c2)c2ccccc21,parasite load remaining,[13],4.35% (inactive)
same,viability,[13],29.3%
same,nuclear beta-catenin stimulation,[1]; at 10 µM,63.1% (active)
same,nuclear beta-catenin stimulation,"[1]; stimulation, at 2 µM",1.4%
same,insulin secretion stimulation,[2],6.2% (inactive)
same,viability decrease,[3],99.9% (active)
same,tube area decrease,[4],108% (active)
same,GLP1 secretion stimulation,[5],-0.3% (inactive)
same,inhibition of viability,[6],100% (active)
same,viability decrease (inhibition),[7],103% (active)
same,viability decrease (inhibition),[8],102% (active)
same,remaining activity,[15],107% (inactive)
same,fold change,[10]; stronger effect = lower value,0.889 (inactive) and 0.782 (inactive)
same,fold change,[10]; [18],0.588 and 1.76
same,cell count,[10]; [19],306 and 538
same,cell count,[10]; [20],344 and 689
same,z-score,[14]; [21],-1.52 (inactive)
same,z-score,[14]; [22],-1.03
same,z-score,[12],-1.29 (inactive) and -0.78 (inactive)
O=C(N/N=C/c1ccc([N+](=O)[O-])o1)c1cc([N+](=O)[O-])cc([N+](=O)[O-])c1O,nuclear beta-catenin stimulation,[1]; at 10 µM,0.7% (inactive)
same,nuclear beta-catenin stimulation,"[1]; stimulation, at 2 µM",1.8%
same,insulin secretion stimulation,[2],1.3% (inactive)
same,viability decrease,[3],79.6% (active)
same,tube area decrease,[4],-13.6% (inactive)
same,GLP1 secretion stimulation,[5],1% (inactive)
same,inhibition of viability,[6],29.8% (inactive)
same,viability decrease (inhibition),[7],25.2% (inactive)
same,viability decrease (inhibition),[8],4.8% (inactive)
same,red/green cell ratio (normalised),[9],1.05 (inactive)
same,normalised cell number,[9]; [16],1.03
same,normalised cell number,[9]; [17],1.08
same,fold change,[10]; stronger effect = lower value,0.946 (inactive)
same,fold change,[10]; [18],1.02
same,cell count,[10]; [19],8410
same,cell count,[10]; [20],8890
